For three compounds, potency estimated from few doses results are on record in article PMC11062922 (Nature Chemical Biology, 2023).

Common to all, as to parameters: species or system human, MV4-11 + K-562 + COLO205 + SK-N-BE2 + OVCAR-8
One assay concerns PIK3CB. Conditions: read-out: apparent Kd, n = 1.
The test system of a further assay is PIK3C3. Conditions: read-out: apparent Kd; compound concentrations:100 nM and 1000 nM (sheet 'Samples'); n = 1.
Another assay concerns PI4KB. Particulars: read-out: apparent Kd; compound concentrations: 100 nM and 1000 nM (sheet 'Samples'), CATDS: 0.52236122392279105; n = 1.
The next assay has as its system PKN3. Conditions: read-out: apparent Kd; compound concentrations: 100 nM and 1000 nM (sheet 'Samples'), CATDS: 0.47947466272848499; n = 1.

Read-outs that look alike come from different tables or passages of the source.

For the compound `Cc1nn2c(=O)cc(N3CCO[C@H](C)C3)nc2n1Cc1cccc(Cl)c1Cl` [GSK2373693A], the potency estimated from few doses in the assay on PIK3CB (compound concentrations: 100 nM and 1000 nM (sheet 'Samples'), CATDS: 1) is 0.0118 µM.

On to `O=c1cc(N2CCOCC2)nc2n(Cc3cccc(Cl)c3)ccn12` [GSK2296823A], for which the potency estimated from few doses in the assay on PIK3C3 is 0.667 µM; in the assay on PIK3CB (compound concentrations:100 nM and 1000 nM (sheet 'Samples')), 0.0305 µM.

Regarding `Nc1c(C(=O)c2cccc(C(O)(CO)CO)c2)cnn1-c1ccc(F)cc1` [RO3201790-000], the figures for the potency estimated from few doses in the assay on PI4KB and in the assay with PKN3 were 0.888 µM and 1.05 µM, respectively.
